From the supplement of paper PMC7530171
Structures can show the parent of a compound that is named as a salt. ± gives the standard deviation.

What was measured:
THP-1 = THP-1 cell loss relative to DMSO control; higher = more host cell loss (toxicity); extreme values may be limits of the assay; details: 10 µM; 4 days; infection: M. tuberculosis H37Rv
Method: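 OICR kinase inhibitor library screened in duplicate at 10 uM against M. tuberculosis-infected THP-1 macrophages, 4 days at 37 C. THP-1 cell loss (cytotoxicity or loss of adherence) was quantified from Hoechst-stained nuclei counts by high-content imaging and normalised to the 1% DMSO control; 100 = complete loss of host cells.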

[1] = system: THP-1 macrophages infected with Mycobacterium tuberculosis H37Rv; assay: intracellular M.tb growth inhibition relative to DMSO (0) and 4 uM bedaquiline (100); higher = stronger inhibition of intracellular bacterial growth; details: 10 µM; 4 days
Method: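 OICR kinase inhibitor library screened in duplicate at 10 uM against THP-1 macrophages (PMA-differentiated) infected with M. tuberculosis H37Rv-pTEC27 (tdTomato RFP), 4 days at 37 C. Rows with complete host cell loss (placeholder inhibition 0, cell loss 100) were removed.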

Row | Compound | THP-1 cell loss (THP-1) [%] | intracellular M.tb growth inhibition [1] [%]
1 | C=CC(=O)Nc1cc2c(Nc3ccc(F)c(Cl)c3)ncnc2cc1OCCCN1CCOCC1 | 100 | 
2 | O=C1NC(=O)/C(=C/c2ccc3c(c2)OC(F)(F)O3)S1 | 7.44 ± 3.3 | 
3 | O=S(=O)(NCCNC/C=C/c1ccc(Br)cc1)c1cccc2cnccc12 [H 89 dihydrochloride] | 10 ± 2.1 | 70.3 ± 6.1
4 | CN1CCC(Nc2ncc3ncnc(Nc4ccc(F)c(Cl)c4)c3n2)CC1 [BIBX 1382 dihydrochloride] | 17.8 ± 14 | 
5 | O=C(CO)N1CCC(c2n[nH]c(-c3ccc(Cl)cc3)c2-c2ccncn2)CC1 | 11.1 ± 0.43 | -135 ± 140
6 | COc1cc2c(Nc3ccc(NC(=O)c4ccccc4)cc3)ncnc2cc1OCCCN1CCOCC1 | 27.2 ± 1.4 | -10.1 ± 48
7 | FC(F)c1nc2ccccc2n1-c1nc(N2CCOCC2)nc(N2CCOCC2)n1 | 35.9 ± 1.9 | -26.3 ± 5.5
8 | NCC(=O)Nc1ccc(-n2nc(C(F)(F)F)cc2-c2ccc3c(ccc4ccccc43)c2)cc1 | 33.1 ± 2.5 | 92.3 ± 8.1
9 | C/C(=N\N=C(N)N)c1ccc(NC(=O)c2cc3cccc([N+](=O)[O-])c3[nH]2)cc1 | 0 | -73 ± 67
10 | COc1cc2ncnc(-n3nc(-c4ccccn4)nc3N)c2cc1OC | 67 ± 15 | -77 ± 180
11 | O=C(Nc1cc(Cl)cc2c1[nH]c1cnccc12)c1cccnc1 [PS1145 dihydrochloride] | 48.1 ± 24 | -10.6 ± 33
12 | CCc1nc(-c2cccc(C)c2)c(-c2ccnc(NC(=O)c3ccccc3)c2)s1 | 23.2 ± 2.1 | 0.0588 ± 120
13 | CC(C)CCN1c2nc(Nc3cc(F)c(O)c(F)c3)ncc2N(C)C(=O)C1C (stereo not given) | 56.5 ± 6.2 | -228 ± 190
14 | NC(=O)c1sc2c([N+](=O)[O-])cc(C(F)(F)F)cc2[n+]1[O-] [Cyclapolin 9] | 35.6 ± 12 | -65.9 ± 140
